This is a sample that favours compounds with a hit; in the whole collection about 3.5% have one here.
FBW7 activator = FBW7 E3 ligase activators, primary screen, biochemical, AlphaScreen, human; AlphaScreen FBW7–phospho-cyclin E peptide binding, activator screen; normalized activity (activation), % at 26.1 µM; 650,000 compounds, 0.13% hits; AID 1259310, 2017; in the data active means normalized activity above about 1.9%;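 further: purified mutant Fbw7 with reduced substrate affinity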
Target sequence (Q969H0 whole entry, looked up): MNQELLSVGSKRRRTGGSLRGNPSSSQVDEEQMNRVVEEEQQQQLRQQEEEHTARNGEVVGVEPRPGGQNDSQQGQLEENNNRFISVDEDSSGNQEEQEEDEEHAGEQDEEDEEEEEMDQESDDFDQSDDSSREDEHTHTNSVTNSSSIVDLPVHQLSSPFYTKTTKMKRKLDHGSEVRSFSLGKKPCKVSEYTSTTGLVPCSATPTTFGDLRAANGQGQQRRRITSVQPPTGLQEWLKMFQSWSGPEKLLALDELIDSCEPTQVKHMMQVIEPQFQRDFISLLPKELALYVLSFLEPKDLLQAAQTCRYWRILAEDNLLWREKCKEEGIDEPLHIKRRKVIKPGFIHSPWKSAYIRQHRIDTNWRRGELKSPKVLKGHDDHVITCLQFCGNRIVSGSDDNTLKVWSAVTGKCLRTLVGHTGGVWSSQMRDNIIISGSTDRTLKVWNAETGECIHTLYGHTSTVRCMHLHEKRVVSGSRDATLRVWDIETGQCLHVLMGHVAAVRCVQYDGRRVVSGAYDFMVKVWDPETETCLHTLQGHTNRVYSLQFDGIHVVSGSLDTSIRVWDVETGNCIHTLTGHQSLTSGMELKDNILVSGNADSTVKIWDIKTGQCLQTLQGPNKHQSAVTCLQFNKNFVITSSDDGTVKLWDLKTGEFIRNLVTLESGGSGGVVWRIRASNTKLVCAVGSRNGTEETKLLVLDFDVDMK
TEAD-YAP inh = TEAD-YAP interaction inhibition, primary screen, TEAD-YAP interaction inhibitor project, luminescence, HEK-TIYL cells. TEAD-Gal4/YAP UAS-luciferase luminescence. AID 1259422, 2018. inhibition, % at 9.12 µM. 640,000 compounds, 1.4% hits; in the data active means inhibition above about 32%
GPR151 ag = activators of human GPR151, primary screen, cell-based, PathHunter beta-arrestin, luminescence | PathHunter beta-arrestin GPR151 cells | 650,000 compounds, 1% hits | activation, % at 11.2 µM | G-protein coupled receptor 151 (Homo sapiens), Q8TDV0; in the data active means activation above about 4.9%
MITF primary = MITF inhibitors, primary screen, biochemical, AlphaScreen, human; Microphthalmia-associated transcription factor (Homo sapiens), O75030; AlphaScreen MITF homodimerization, bead proximity signal; inhibition, % at 2.6 µM; 650,000 compounds, 0.91% hits; AID 1259374, 2018; in the data active means inhibition above about 50%
GPR151 conf act = GPR151 activators, triplicate retest, confirmation, cell-based, PathHunter beta-arrestin, luminescence; shares compounds with GPR151 ag; GPR151 PathHunter beta-arrestin cells, 90 min; % of EA-reagent control over plate median; activation, % at 11.2 µM; 6,700 tested, under 10 active; AID 1508609, 2020;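 active means mean percent activation across replicates above the confirmation screen cutoff of 4.91%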
GPR119 ag = GPR119 activators in beta-arrestin cells, counter-screen for GPR151 activator project, cell-based, PathHunter beta-arrestin, luminescence, triplicate | activation, % at 11.2 µM | shares compounds with GPR151 ag | 6,700 compounds, 0.3% hits | 90 min; 0 = compound-well median, 100 = enzyme-acceptor control | AID 1508611, 2020;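 active means mean percent activation in the counterscreen above 29.09%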;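 further: counterscreen on off-target GPR119 to flag nonselective hits from the GPR151 activator screen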
Numbers stand for hits; i = inactive; nt = no result shown; ! = not active in a repeat.

SMILES	FBW7 activator	TEAD-YAP inh	GPR151 ag	MITF primary	GPR151 conf act	GPR119 ag
O=C1OC(c2cc(F)c(F)cc2Cl)=N/C1=C\c1ccc2c(c1)OCO2	i	i	i	i	nt	nt
CCOC(=O)N1CCN(C(=S)Nc2cc(Cl)ccc2OC)CC1	i	i	i	i	nt	nt
CC(=O)c1ccc(OC(=O)c2ccccc2)cc1	i	i	i	i	nt	nt
O=[N+]([O-])c1ccc(N2CCN(Cc3ccccc3[N+](=O)[O-])CC2)cc1	i	i	i	i	nt	nt
CC(=O)Nc1nnc(SCc2cc(=O)c(OC(=O)c3ccccc3[N+](=O)[O-])co2)s1	i	i	6.4	i	i	i
CCOC(=O)CSc1nnc(-c2cccc(NC(=O)c3ccccc3Cl)c2)n1C	i	i	5.3	i	i	i
CCOc1ccc(CCN2C(=O)CC(Cc3ccccc3)C2=O)cc1OCC (stereo not drawn)	i	i	i	i	nt	nt
CCN1C(=C2C(=O)c3ccccc3C2=O)C=Cc2cc(C)ccc21	i	i	i	i	nt	nt
CCCNC(=O)n1ccc(C(=O)N2CCOCC2)n1	i	i	i	i	nt	nt
Cc1ccnc(Nc2ccc(N3CCN(C(=O)C4CCCC4)CC3)nn2)c1	i	i	5.1	i	i	i
N#C/C(=C\c1ccc(O)cc1O)c1nc2ccccc2[nH]1	i	i	i	i	nt	nt
CS(=O)(=O)c1ccc2nc(NC(=O)CS(=O)(=O)c3ccc(Cl)cc3)sc2c1	i	i	5.4	i	i	i
O=C(CN1CCCC(O)C1)N1c2ccccc2Sc2ccc(C(F)(F)F)cc21 (stereo not drawn)	i	i	9.5	i	i	i
COc1ccc2c(c1OC)C(=O)NC(C)=C(C(=O)OC(C)(C)C)C2O (stereo not drawn)	i	i	12	i	i	i
CCc1nn2c(NCCO)cc(C)nc2c1-c1ccc(F)cc1	i	i	i	i	nt	nt
COc1cccc(/C=N\NC(=O)Cn2c(-c3nonc3N)nc3ccccc32)c1O	i	i	i	i	nt	nt
CCC(C)Nc1c([N+](=O)[O-])cc(C(=O)O)cc1[N+](=O)[O-] (stereo not drawn)	i	i	i	i	nt	nt
O=C1CC(c2ccc3c(c2)OCO3)CC2=C1C(c1ccc(-c3ccccc3)cc1)Nc1ccccc1N2 (stereo not drawn)	i	i	i	i	nt	nt
CC1CCCC(C)N1c1nnc(NC(=O)Nc2ccc(F)cc2)s1 (stereo not drawn)	i	i	5.3	i	i	i
CCOc1ccc(-c2[nH]nc3c2C(c2ccccc2F)C(C#N)=C(N)O3)c(OCC)c1 (stereo not drawn)	i	i	7.1	i	i	i
O=C1NC(c2ccccc2O)C(C(=O)c2ccccc2)C(O)(C(F)(F)F)N1 (stereo not drawn)	i	i	i	i	nt	nt
CCC1=NN(C(=O)Cc2ccccc2)C(O)(c2ccccc2)C1 (stereo not drawn)	i	i	6.9	i	i	i
COc1ccc(-c2cc(C(=O)Nc3ccc(Cl)cn3)no2)cc1	i	i	i	i	nt	nt
CC1(C)C2CC[C@]3(C)C(C(=O)C=C4[C@@H]5C[C@@](C)(C(=O)O)CC[C@]5(C)CC[C@]43C)[C@@]2(C)CC[C@@H]1OC(=O)CCC(=O)O (stereo partly drawn)	i	i	5.2!	i	i	i
O=C1CSC(c2ccc([N+](=O)[O-])o2)N1Cc1ccco1 (stereo not drawn)	i	i	i	i	nt	nt
SMILES	FBW7 activator	TEAD-YAP inh	GPR151 ag	MITF primary	GPR151 conf act	GPR119 ag
CCc1sc(C(=O)NCc2ccccc2OC)cc1C	i	i	5.5	i	i	i
O=C(NNC(=O)c1nn(-c2ccccc2)c(=O)c2ccccc12)c1ccccc1F	i	i	i	i	nt	nt
O=C(c1ccc(Cl)cc1)c1cc(NC(=O)c2cc(Br)cc(Br)c2O)ccc1Oc1ccc(Cl)cc1	i	i	9.6	i	i	i
CCOC(=O)c1ccc(N2C(=O)CC(Cc3ccc(Cl)cc3)C2=O)cc1 (stereo not drawn)	i	i	9.6	i	i	i
c1ccc(CN2CCC(Nc3nc(NCc4cccnc4)c4ncn(-c5ccsc5)c4n3)CC2)cc1	i	i	i	i	nt	nt
COc1ccccc1CCNCc1c(C(=O)O)n(C)c2cc(C)ccc12	i	i	9.8	i	i	i
O=C1c2ccccc2S(=O)(=O)N1Cc1nc(-c2ccc(Br)s2)cs1	i	i	i	i	nt	nt
